Screens (PubChem)
Anthrax LF prot: anthrax lethal factor protease inhibition. P15917. inhibition, % at 10 µM. multiplex microsphere protease cleavage assay, LF. actives 0.12% (n = 360,000); further: plate controls were buffer without enzyme for full effect and enzyme alone for no effect
MazF activator: increases E. coli MazEF RNase cleavage of RNA; P0AE70; FAM/BHQ RNA-DNA oligo cleavage fluorescence, 5 h; activation, % at 20 µM; actives 0.32% (n = 350,000); in the data active means activation above about 50%
BoNT-F LC inh: inhibitors of Botulinum neurotoxin F light chain protease; Multiplex microsphere protease cleavage assay, flow cytometry; inhibition, % at 10 µM; actives 0.22% (n = 360,000); in the data active means inhibition above about 35%, passing the limit was not always enough; inconclusive means no clear call, values can overlap the other calls; further: plate controls were buffer without enzyme for full effect and enzyme alone for no effect
BoNT-A LC inh2: BoNT A light chain protease inhibition | multiplex microsphere protease substrate cleavage, flow cytometry | inhibition, % at 10 µM | actives 0.17% (n = 360,000) | AID 588499; further: plate controls were buffer without enzyme for full effect and enzyme alone for no effect
Bead autofluor: compound fluorescence in toxin protease inhibitor counterscreen; compound autofluorescence counterscreen, microsphere flow cytometry; hits give high values; fluorescence intensity (test concentration not listed); actives 3.1% (n = 360,000); AID 624483; in the data active means fluorescence intensity above about 16000; inconclusive means no clear call, values can overlap the other calls
* marks the source's active call; other numbers are inactive results; u = inconclusive; x = not tested or not shown. The list is not random: actives were taken first. Their share in the collection is about 3.7%. Unless noted, no stated cut-off is given here; in the data, active means inhibition above about 30%; inconclusive means no clear call, values can overlap the other calls; inactive means below that.

SMILES	Anthrax LF prot	MazF activator	BoNT-F LC inh	BoNT-A LC inh2	Bead autofluor
COc1ccc(NC2=Nc3ccccc3N3C2=Nc2c(c(C)nn2-c2ccc(C)cc2)C3c2cccnc2)cc1 (stereo unspecified)	60.1*	6.1	43.9*	u	15892
Cc1cc(/C=C(/C#N)c2nc3ccccc3[nH]2)c(C)n1-c1cc(C(=O)O)cc(C(=O)O)c1	-4.9	-136.9	-2.1	1.1	3938
Cc1nn(-c2ccccc2)c(C)c1/C=N/N1CCN(c2ccccc2)CC1	-5.7	-5.6	-5.5	-1.8	20444*
CN1CC(c2ccc(Cl)c(Cl)c2)[C@@]2(COc3ccccc3C2=O)[C@@]12C(=O)Nc1ccccc12 (stereo partly specified)	-1.9	-0.7	-3.7	-1.2	20876*
Cc1ccc(NC(=O)N/C=C/c2ccco2)cc1	-0.6	-1.2	3.8	1.0	22171*
CN(C(=S)NC(=O)c1ccccc1Br)C1CCCCC1	-4.6	-14.4	-2.5	-1.3	16560*
O=C(NCc1ccccn1)c1cc(S(=O)(=O)N2CCN(c3ccccc3)CC2)ccc1Cl	-4.1	3.5	-2.2	u	22854*
CCN(CC)C(c1ccc(C)cc1)c1nnnn1C1CCCCC1 (stereo unspecified)	-6.9	-1.2	2.7	-0.2	10419
CCC(C)(C)n1nnnc1C(c1cc2cc3c(cc2[nH]c1=O)OCO3)N1CCCCC1 (stereo unspecified)	0.2	0.1	-8.5	1.1	10893
COc1ccc(-n2c(NN)nc3sc4c(c3c2=O)CCCC4)cc1	-16.2	8.0	-9.1	-0.6	4115
CCOC(=O)c1cc(=O)nc(N)s1	-5.6	3.8	-5.1	-0.8	4048
O=C1Nc2ccccc2CCC1Sc1nnc(-c2ccc(Cl)cc2)s1 (stereo unspecified)	-2.2	2.0	-4.5	-2.6	24726*
Nc1c(C(=O)c2ccccc2)sc2nsc(SCCN3CCOCC3)c12	x	126.7*	x	x	x
CCCCN(C(=O)Cc1ccc2c(c1)OCCO2)c1c(N)n(CC(C)C)c(=O)[nH]c1=O	0.2	-9.3	-4.3	2.0	5993
CCCCCn1c(CN2CCN(c3cccc(Cl)c3)CC2)nc2c1c(=O)n(C)c(=O)n2C	0.3	-6.5	1.6	0.4	8145
CSc1nnc(-c2cc(C)on2)n1-c1ccccc1	2.7	-1.5	2.9	0.0	2153
CCOC(=O)N1CCN(C(=O)c2ccc(CS(=O)(=O)c3ccccc3OC)o2)CC1	-1.5	-5.7	5.9	u	20166*
COc1ccc(CCNC(=O)Cc2ccc(NS(=O)(=O)c3ccc(F)cc3)cc2)cc1OC	-7.4	11.8	-6.4	-0.5	3689
CCOC1=C2[C@@H](CN(S(=O)(=O)c3ccccc3C)[C@H]2c2ccc(Cl)cc2)[C@H]2C(=O)NC(=O)[C@H]2C1	-7.1	x	4.0	0.2	6301
Cc1cc(C)cc(Cn2cc(CN3CC(N4CCN(C)CC4)CS3(=O)=O)nn2)c1 (stereo unspecified)	-9.2	x	-0.7	-0.1	4347
Cc1nc(N)sc1-c1csc(N(C)c2ccc(O)cc2)n1	-1.4	18.5	-5.9	0.1	23793*
NCc1cccc(-n2cccn2)c1	0.4	2.6	-1.1	u	21167*
Cc1nnc(-c2cnn(-c3ccccc3)c2N)n1Cc1ccc(F)cc1	-8.9	-3.3	0.2	u	19393*
CC(C)C[C@H](NC(=O)CC[C@H]1O[C@@H](n2ccc(=O)[nH]c2=O)[C@H](O)[C@@H]1O)C(=O)O	-1.4	x	-18.8	-0.8	5435
CCN(CC(=O)Nc1ccc2c(c1)OCCO2)S(=O)(=O)c1cccs1	x	-1.8	x	x	x
SMILES	Anthrax LF prot	MazF activator	BoNT-F LC inh	BoNT-A LC inh2	Bead autofluor
CC(Oc1ccccc1Cl)C(=O)/C=C/N(C)C (stereo unspecified)	0.4	-9.4	4.9	3.5	20970*
C=CCSC1=C(C#N)C2(CCCCC2)C(C#N)C(=O)N1 (stereo unspecified)	1.2	-2.9	2.0	u	19902*
O=C(NNC1=NCCC1)c1cccc(Br)c1	-0.6	6.0	22.2	-0.2	4194
CCN(CC)S(=O)(=O)c1ccc(Cl)c(C(=O)Nc2cccnc2)c1	x	-2.6	x	x	x
COC(=O)c1c[nH]n2c(=O)cc(C)nc12	-2.8	0.0	-4.3	-1.0	23157*
Cc1occc1C(=O)N1CCC2(CC1)OCCO2	-1.2	-4.0	-1.1	u	23817*
CCn1c(=O)cc(SCC(=O)Nc2ccc3c(c2)OCCO3)c2ccccc21	-3.5	1.5	9.7	7.4	20714*
CN1C(=O)C(=Cc2ccc(N3CCCCCC3)o2)C(=O)N(C)C1=S	30.3*	32.0	196.7*	26.7	14036
CCOc1ccccc1N1CCN(C(=O)c2cc[n+]([O-])cc2)CC1	0.5	11.8	13.0	1.4	5032
COc1ccc(-c2noc(C3CCCN(C(=O)c4ccccc4)C3)n2)cc1 (stereo unspecified)	-2.7	1.3	-2.0	-1.2	4105
CCOC(=O)c1c(C)c(C(=O)N2CCCCCC2)c(C)n1C	2.0	6.5	-0.5	-0.2	23943*
